Measured values reported in PubChem BioAssay AID932 (The Scripps Research Institute Molecular Screening Center, 2007).
Screen size: about 200,000 compounds; about 5,100 (2.5%) were called active. The entries come from a sample that favours actives as a whole. Unmarked numbers belong to inactive results.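 Rule for the calls: active = activation above the screen-wide mean activation plus 3 SD (cut at about 130% in these data); inactive = the rest.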

experiment: STAT1 signaling activators, primary screen, cell-based, HTS, luciferase reporter (AID 932); conditions: NIH 3T3 STAT1-luciferase reporter, IFN-gamma, luminescence; at 5.5 µM; active compounds read high; 100% = IFN-gamma alone, no compound;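 note: raw ratio to IFN-gamma control signal so 100% means no change and 0% no light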

Which activation (% of control) does the source give for `CCOCCCNC(=O)C(NC(=O)Cc1c[nH]c2ccccc12)c1ccc(OC)cc1` (stereo unspecified) here?
The activation (% of control) was 87.9%.

With `CC(C)(C)NC(=O)Cn1nnc(-c2ccccc2Cl)n1` as the compound, how does the activation (% of control) read?
Its activation (% of control) is 142% (active).

With `CCc1ccc(CN(C)C(=O)CCc2nnc(-c3ccc(-c4ccccc4)cc3)o2)nc1` as the compound, how does the activation (% of control) read?
The activation (% of control) was 93.4%.

Which activation (% of control) does the source give for `O=C(Nc1ccn(Cc2ccccc2)n1)c1cccc(F)c1` here?
Its activation (% of control) is 131% (active).

Which activation (% of control) does the source give for `CC(=O)Nc1ccc(S(=O)(=O)NC2(C(F)(F)F)C(=O)Nc3c2c(=O)[nH]c(=O)n3Cc2ccccc2)cc1` (stereo unspecified) here?
The activation (% of control) was 108%.

With `Cc1ccc(C2NC(C(=O)O)CS2)cc1` (stereo unspecified) as the compound, how does the activation (% of control) read?
Its activation (% of control) is 106%.

For `COc1ccc(-c2csc(Cc3nc(O)cs3)n2)cc1`, which activation (% of control) is on record?
Its activation (% of control) is 221% (active).

With `COc1ccc(-c2csc(NC(=O)CCCc3cccs3)n2)cc1` as the compound, how does the activation (% of control) read?
Its activation (% of control) is 91.3%.

For `O=C(Cc1cccc2ccccc12)Nc1ccc2oc(-c3ccccc3)nc2c1`, which activation (% of control) is on record?
Its activation (% of control) is 102%.

With `Clc1ccc(Nc2nc(-c3cccs3)cs2)nc1` as the compound, how does the activation (% of control) read?
Its activation (% of control) is 196% (active).

For `O=C(c1ccc(C(F)(F)F)cc1)C1CCCN(C(=O)c2csnn2)C1` (stereo unspecified), which activation (% of control) is on record?
The activation (% of control) was 87.3%.

Which activation (% of control) does the source give for `O=C(NCc1ccccn1)Nc1ccc(F)cc1` here?
The activation (% of control) was 108%.

Which activation (% of control) does the source give for `COc1ccc(-c2noc(-c3ccc(C)cc3)n2)cc1` here?
The activation (% of control) was 133% (active).

Which activation (% of control) does the source give for `C=CCN1C(=O)C(O)(CC(=O)c2ccccn2)c2ccccc21` (stereo unspecified) here?
The activation (% of control) was 104%.

With `CC(C)(C)C1CCc2c(sc3nc(SCC(N)=O)nc(N)c23)C1` (stereo unspecified) as the compound, how does the activation (% of control) read?
Its activation (% of control) is 123%.

Which activation (% of control) does the source give for `CC(=O)OC(COc1ccc(F)cc1)Cn1cnc2ccccc21` (stereo unspecified) here?
The activation (% of control) was 103%.

With `Cc1[nH]n(-c2ccccc2)c(=O)c1/C=N/NC(=O)c1ccoc1C` as the compound, how does the activation (% of control) read?
The activation (% of control) was 155% (active).

With `COC(=O)C1=CN(Cc2ccc(OC)c(OC)c2)C=C(C(=O)OC)C1c1cccs1` as the compound, how does the activation (% of control) read?
Its activation (% of control) is 45.2%.

For `Cc1ccc(NC(=O)Cn2c(=O)n(CCC(=O)NC3CCN(Cc4ccccc4)CC3)c(=O)c3ccccc32)cc1`, which activation (% of control) is on record?
The activation (% of control) was 101%.

Which activation (% of control) does the source give for `NC(=O)c1ccc(CN2CCC(Cc3ccccc3)CC2)cc1` here?
Its activation (% of control) is 98.6%.

Which activation (% of control) does the source give for `O=C(NC1CCC(O)CC1)c1ccc(S(=O)(=O)NCc2ccco2)cc1` (stereo unspecified) here?
The activation (% of control) was 93.2%.

With `O=C(NCc1ccncc1)NC12CC3CC(CC(C3)C1)C2` as the compound, how does the activation (% of control) read?
Its activation (% of control) is 94.6%.

Which activation (% of control) does the source give for `O=C(Nc1cccc(-c2nnc(-c3ccccc3)o2)c1)C1CCCO1` (stereo unspecified) here?
Its activation (% of control) is 120%.

Which activation (% of control) does the source give for `CN(c1ccc(C(=O)NCc2ccccn2)cc1)S(C)(=O)=O` here?
Its activation (% of control) is 106%.

With `c1ccc(CN=C2Nc3ccccc3CS2)nc1` as the compound, how does the activation (% of control) read?
Its activation (% of control) is 135% (active).

For `CNC(=S)N/N=C/c1ccc(OCc2ccccc2)c(Br)c1`, which activation (% of control) is on record?
Its activation (% of control) is 119%.

For `O=C(CSc1ccc(-c2cccs2)nn1)Nc1ccccc1F`, which activation (% of control) is on record?
The activation (% of control) was 104%.

Which activation (% of control) does the source give for `CCN(CC)S(=O)(=O)c1ccc(OC(C)C)c(N)c1` here?
The activation (% of control) was 98.6%.

With `Cc1c(C(=O)NCc2ccccc2)cnn1-c1ccccc1` as the compound, how does the activation (% of control) read?
Its activation (% of control) is 101%.

Which activation (% of control) does the source give for `O=C(N/N=C/c1ccc([N+](=O)[O-])cc1)C(=O)N1CCCC1` here?
The activation (% of control) was 107%.

Which activation (% of control) does the source give for `Nc1nc(SCC(=O)NCCN2CCOCC2)nc2sc3c(c12)CCC3` here?
The activation (% of control) was 99.3%.

For `CCCCSc1nc2ccccc2[nH]1`, which activation (% of control) is on record?
Its activation (% of control) is 121%.

Which activation (% of control) does the source give for `C=CS(=O)c1sc(Cl)c(N2CCOCC2)c1[N+](=O)[O-]` (stereo unspecified) here?
Its activation (% of control) is 86.3%.

For `CC(C)(C)NC(=O)CN1CCC(NC(=O)C23CC4CC(CC(C4)C2)C3)CC1`, which activation (% of control) is on record?
Its activation (% of control) is 96.5%.

Which activation (% of control) does the source give for `COc1ccc(C(=O)Nc2nncs2)c(OC)c1` here?
Its activation (% of control) is 131% (active).

Which activation (% of control) does the source give for `O=C(COC(=O)c1ccccc1C(=O)c1ccccc1)c1ccco1` here?
The activation (% of control) was 103%.

With `CCc1ccc(C2N3CC4([N+](=O)[O-])CN2CC([N+](=O)[O-])(C3)C4(C)C)cc1` (stereo unspecified) as the compound, how does the activation (% of control) read?
The activation (% of control) was 90.6%.

Which activation (% of control) does the source give for `CCNC(=O)NNC(=O)C1CC(c2cccs2)=NO1` (stereo unspecified) here?
Its activation (% of control) is 100%.

For `COc1ccc(CCNC(=O)/C(C#N)=C2\N=C(NC(=O)c3cccs3)c3ccccc32)cc1`, which activation (% of control) is on record?
Its activation (% of control) is 95.7%.

For `O=C(Nc1cccc(-c2nc3ncccc3o2)c1)c1ccco1`, which activation (% of control) is on record?
The activation (% of control) was 98.8%.

For `COc1ccc(-c2cn3cccnc3n2)cc1`, which activation (% of control) is on record?
Its activation (% of control) is 118%.

With `Cc1cc(C(=O)CC#N)c(C)n1-c1c(C)n(C)n(-c2ccccc2)c1=O` as the compound, how does the activation (% of control) read?
The activation (% of control) was 102%.

For `N/C(=N\OC(=O)/C=C/c1ccccc1)c1ccc(Br)cc1`, which activation (% of control) is on record?
Its activation (% of control) is 98.9%.

With `COc1cccc(/C=N/NC(=O)C(=O)N2CCCC2)c1` as the compound, how does the activation (% of control) read?
Its activation (% of control) is 99%.

With `CC(/C=N/NC(=O)c1ccncc1)=C\c1ccco1` as the compound, how does the activation (% of control) read?
The activation (% of control) was 98.5%.

With `CCc1nnc(NC(=O)c2cccs2)s1` as the compound, how does the activation (% of control) read?
The activation (% of control) was 134% (active).

With `COC(C(=O)Nc1ccc(S(=O)(=O)Nc2ccc(C)c(C)c2)cc1)c1ccccc1` (stereo unspecified) as the compound, how does the activation (% of control) read?
The activation (% of control) was 108%.

Which activation (% of control) does the source give for `Nc1ncc(-c2cc3ccccc3oc2=O)s1` here?
Its activation (% of control) is 166% (active).

With `CN(C(=O)CSc1nncc2ccccc12)C1CCCCC1` as the compound, how does the activation (% of control) read?
The activation (% of control) was 131% (active).

Which activation (% of control) does the source give for `Cc1cccc(-n2cnc(C(=O)Nc3cccnc3)c2)n1` here?
The activation (% of control) was 140% (active).

Which activation (% of control) does the source give for `Clc1ccc(-c2nnc(SCc3nc4ccccc4s3)o2)cc1` here?
Its activation (% of control) is 122%.
